Out of some 1,400 compounds screened, about 100 (7.1%) were called active. No rule for the calls is given here. Only a sample is shown. Entries with a potency or affinity are not part of this list.
test: Vero cell toxicity, dose response, cytotoxicity control, plate reader, cherry-pick samples (AID 687020); settings: Vero cells toxicity; series mostly up to 19.5 µM;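 also: compounds incubated with cells for three days before luminescence read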

| Compound | outcome |
| --- | --- |
| Cc1noc(C)c1NC(=O)N(C)C[C@H]1OCCCC[C@H](C)Oc2ccc(NC(=O)NC(C)C)cc2C(=O)N([C@H](C)CO)C[C@@H]1C | inactive |
| CCOC(=O)c1cn(CC)c2cc3c(cc2c1=O)OCO3 | inactive |
| Cc1ccc(NC(=O)c2cc(-c3cc(Cl)ccc3C)n[nH]2)cc1NS(C)(=O)=O | inactive |
| O=C(NCc1ccccc1)[C@H]1CCCN1C(=O)[C@@H]1CCCN1C(=O)c1ccc(Cl)cc1Cl | inactive |
| O=C(NCc1ccccc1)c1ccccc1 | inactive |
| Cc1noc(C)c1NC(=O)Nc1cccc2c1O[C@@H](CN(C)S(=O)(=O)c1ccc(F)cc1)[C@@H](C)CN([C@@H](C)CO)C2=O | inactive |
| Fc1ccc(CNC2CCN(Cc3ccccc3)CC2)cc1 | inactive |
| C=CCOc1ccccc1CNn1c(C)n[nH]c1=S | inactive |
| CN(Cc1ccccc1)C(=O)c1nc[nH]c1C(=O)N1CCN(C(=O)OC(C)(C)C)CC1 | inactive |
| COC(=O)C[C@H]1CC[C@H]2[C@@H](COc3ccc(NC(=O)c4cnccn4)cc3C(=O)N2C)O1 | inactive |
| CCCCOc1ccc(C(=O)NCCOc2cccc(OC)c2)cc1 | inactive |
| CS(=O)(=O)NCc1ccc(C(=O)NCCOc2ccccc2)cc1 | inactive |
| Cc1c(Cl)cccc1NC(=O)CNC(=O)C1CC(=O)N(C2CCCC2)C1 (centres undefined) | inactive |
| Cc1noc(C)c1NC(=O)Nc1ccc2c(c1)C(=O)N([C@@H](C)CO)C[C@H](C)[C@@H](CN(C)C(=O)CCCN(C)C)OCCCC[C@@H](C)O2 | inactive |
| CN(C)CCCNC(=O)OC1CC2CC1[C@H]1CCCCN1C2=O (some centres undefined) | inactive |
| CCCNC(=O)OC1CC2CC1[C@H]1CCCCN1C2=O (some centres undefined) | inactive |
| O=C(NCc1ccccn1)C(=O)NCC1OCCN1S(=O)(=O)c1ccc(Br)cc1 (centres undefined) | inactive |
| COc1ccc(Cl)cc1NC(=O)CN(C)C(=O)C1COc2ccccc2O1 (centres undefined) | inactive |
| Cc1noc(C)c1S(=O)(=O)Nc1ccc2c(c1)C(=O)N([C@@H](C)CO)C[C@@H](C)[C@H](CN(C)C(=O)Nc1ccccc1)OCCCC[C@@H](C)O2 | inactive |
| Cc1cc(C)n2c(Nc3ccc4c(c3)OCCO4)c(CC(C)C)nc2n1 | inactive |
| Cc1cc(C)n2c(NC3CCCCC3)c(-c3ccccn3)nc2n1 | inactive |
| COC(=O)C[C@@H]1OC[C@H](Cc2ccccc2)N1S(=O)(=O)c1ccc(C)cc1 | inactive |
| Cc1ccc(S(=O)(=O)N2CCN(C(=O)C(O)c3ccccc3)CC2)cc1 (centres undefined) | inactive |
| Cc1ccc(S(=O)(=O)N2CCN(C(=O)COC(=O)Cc3ccc(Cl)cc3)CC2)c(C)c1 | inactive |

| Compound | outcome |
| --- | --- |
| COc1ccc(C(C(=O)NCc2ccccc2)n2c(-c3ccncc3)nc3ccccc32)cc1 (centres undefined) | inactive |
| CN(C)c1ccc(CNS(=O)(=O)c2ccc3c(c2)C(C)(C)C(=O)N3C)cc1 | inactive |
| C[C@H]1CCCCO[C@H](CN(C)S(=O)(=O)c2ccc(Cl)cc2)[C@@H](C)CN([C@@H](C)CO)C(=O)c2cc(NC(=O)Cc3ccccc3)ccc2O1 | inactive |
| COc1ccccc1CCNS(=O)(=O)CCNC(=O)c1ccc2c(c1)OCO2 | inactive |
| COc1ccc(OC)c(S(=O)(=O)N2CCN(c3c(C)cccc3C)CC2)c1 | inactive |
| COc1ccc(C2=Nn3c(nnc3-c3ccccc3Cl)SC2)cc1OCC1CC1 | inactive |
| COc1ccc(-c2cnc3c(NC(C)=O)cc(-c4ccccc4OC)cn23)cc1OC | inactive |
| CCCNC(=O)N1C[C@H](O)COC[C@@H]2O[C@@H](CC(=O)N3CCOCC3)CC[C@H]21 | inactive |
| COc1ccc(C(C)(NC(C)=O)c2nc(-c3cccc(F)c3)cs2)cc1 (centres undefined) | inactive |
| O=C(CCc1nc2ccccc2c(=O)[nH]1)N1CCCc2ccccc21 | inactive |
| C[C@@H]1CN([C@@H](C)CO)C(=O)c2cc(C#CCc3ccccc3)cnc2O[C@@H]1CN(C)C(=O)C1CCOCC1 | inactive |
| c1ccc(-c2csc(-c3ccc(-c4csnn4)cc3)n2)cc1 | inactive |
| O=C(NCC1CC1)C1(S(=O)(=O)c2ccccc2)CC=CC1 | inactive |
| CCOC(=O)CN1CC23C=CC(O2)C(C(=O)NCCc2ccccc2)C3C1=O (centres undefined) | inactive |
| CCOC(=O)N1CCN(Cc2nc3cc(NC(=O)CC)ccc3n2CC)CC1 | inactive |
| COc1cc(NC(C)=O)c2ncccc2c1Br | inactive |
| COc1ccc(CN2CCC[C@]3(N[C@H](c4ccc(OC)cc4)[C@@H]4C(=O)N(C)C(=O)[C@@H]43)C2=O)cc1 | inactive |
| O=C(O)CNC(=O)c1ccc(NS(=O)(=O)c2ccc3ccccc3c2)cc1 | inactive |
| Cc1cc(Br)ccc1NC(=O)CN(C)C(=O)COc1cccc2c1OC(C)(C)C2 | inactive |
| O=C1N2CCCCC1(c1ccccc1)CCCC2 | inactive |
| COCCCN1C(=O)C(CC(=O)NC2CCCCC2)CC(C(=O)N(C(C)C)C(C)C)=C1C (centres undefined) | inactive |
| COc1ccc(N(CC(=O)N2CCN(C)CC2)S(=O)(=O)c2cc(C)ccc2OC)cc1Cl | inactive |
| O=C(Nc1ccc(S(=O)(=O)NC2=NCCCCC2)cc1)c1cccs1 | inactive |
| COc1ccc(-c2ccccc2)cc1NC(=O)c1cccs1 | inactive |

| Compound | outcome |
| --- | --- |
| CC(C)NC(=O)N(C)C[C@@H]1Oc2ccc(NC(=O)Cc3cn(C)c4ccccc34)cc2C(=O)N([C@@H](C)CO)C[C@H]1C | inactive |
| OC(COC(c1ccc(Cl)cc1)c1ccc(Cl)cc1)CN1CCN(c2ccccn2)CC1 (centres undefined) | inactive |
| CCN(CC)c1ccc(/C=N/N2C(=O)c3ccccc3C2=O)c(O)c1 | inactive |
| COc1cccc(NC(=O)CCN2C(=O)C3CC=CCC3C2=O)c1 (centres undefined) | inactive |
| CCc1ccccc1OCC(=O)NNCC(=O)Nc1cccc(C#N)c1 | inactive |
| CC(=O)N1[C@H](CO)[C@@H](c2ccc(-c3cccc(F)c3)cc2)[C@H]1CNC(=O)C1CC1 | inactive |
| COc1ccc([C@H]2C[C@@H](n3cc(C4CC4)nn3)[C@H](O)CN2Cc2cccs2)cc1 | inactive |
| COc1ccc(C(=O)N2CCCCC2c2cc(C(=O)NCc3cccnc3)no2)cc1 (centres undefined) | inactive |
| C[C@H](NC(=O)C1CCN(S(=O)(=O)c2ccccc2)CC1)C(=O)NCc1cccnc1 | inactive |
| CC(C)[C@H](NC(=O)c1cccs1)C(=O)N1CCC[C@H]1C(=O)NCc1ccccc1 | inactive |
| O=C(Nc1ccc2c(c1)CCC2)c1ccccc1 | inactive |
| CN1CCC(=O)N([C@H](COc2ccccc2)Cc2ccccc2)CC1 | inactive |
| Cc1cccc(C(=O)OCC(=O)NCc2ccc(Cl)cc2)c1 | inactive |
| CSc1ccccc1OCc1cc(C(=O)N2CCc3[nH]cnc3C2c2ccccn2)no1 (centres undefined) | inactive |
| CN1C(c2ccccc2)CCOS1(=O)=O (centres undefined) | inactive |
| C=CCOc1ccc(CNCc2cccnc2)cc1OCC | inactive |
| Cc1nc2c(OCCC3CCCCC3)cccn2c1N(C)C(=O)CCC1CCCC1 | inactive |
| Cc1ccc(-c2nc3ccccc3n2C(C(=O)NC(C)(C)C)C2CC2)cc1 (centres undefined) | inactive |
| Cc1csc(-c2nc3ccccc3n2C(C(=O)NC(C)(C)C)c2ccccc2)c1 (centres undefined) | inactive |
| CCOc1ccc(OCC(=O)N(C)c2c(N)n(Cc3ccccc3)c(=O)[nH]c2=O)cc1 | inactive |
| CC#CCN1C(=O)N[C@@H](c2ccccc2)C(C(=O)OC)=C1C | inactive |
| C[C@@H]1CN([C@H](C)CO)C(=O)c2cc(NC(=O)c3ccncc3)ccc2O[C@@H](C)CCCCO[C@H]1CN(C)C | inactive |
| COc1ccc2c(=O)cc(-c3ccncc3)oc2c1OC | inactive |
| CCOC(=O)C1=C(C)NC(=O)C(C#N)C1c1ccncc1 (centres undefined) | inactive |

| Compound | outcome |
| --- | --- |
| Cc1cc(OCC(=O)NC2CC(C)(C)NC(C)(C)C2)c(C)cc1Br | inactive |
| CCc1cc(=O)oc2cc(OCC(=O)NC3CC(C)(C)NC(C)(C)C3)ccc12 | inactive |
| CCOC(=O)C1(Cc2ccccc2C)CCCN(C(=O)c2cc(C3CC3)[nH]n2)C1 (centres undefined) | inactive |
| N#CC(Cc1ccccc1OC(F)F)c1nc2ccccc2[nH]1 (centres undefined) | inactive |
| CC(=O)NC[C@H]1[C@H](c2ccc(-c3ccccc3F)cc2)[C@@H](CO)N1C(=O)C1CC1 | inactive |
| O=C(COC(=O)c1ccc2c(c1)OCO2)NC1CCCCC1 | inactive |
| COCCNC(=O)C1(C)CCCN(C(=O)c2ccc(C(F)(F)F)cc2)C1 (centres undefined) | inactive |
| CO[C@@H]1CN(C)C(=O)c2cc(NC(=O)c3ccccc3)ccc2OC[C@H](C)N(C(=O)C2CC2)C[C@@H]1C | inactive |
| COc1cc(C(=S)N2CCCCC2)ccc1OCC(=O)Nc1ccc(F)cc1 | inactive |
| O=C(O)C1CCCCC1C(=O)N1CCN(S(=O)(=O)c2ccc(F)cc2)CC1 (centres undefined) | inactive |
| O=C(NCCCC1CCCC1)C1CCC(=O)N(Cc2cccc(C(F)(F)F)c2)C1 (centres undefined) | inactive |
| COc1ccc(NC(=O)Nc2ccc3c(c2)C(=O)N([C@@H](C)CO)C[C@H](C)[C@H](CN(C)Cc2ccc(C(=O)O)cc2)OCCCC[C@H](C)O3)cc1 | inactive |
| O=C1NC[C@H](Cc2ccccc2)N(CC2CCN(CCCCc3ccccc3)CC2)C1=O | inactive |
| O=C1[C@@H](Oc2ccccc2)[C@@H](c2ccncc2)N1c1ccccc1 | inactive |
| COc1cc(C(=S)N2CCCC2)ccc1OCc1ccc(C)cc1 | inactive |
| COc1cccc(OCc2cc(C(=O)N(C)CCC3CCCCO3)no2)c1 (centres undefined) | inactive |
| O=S(=O)(NCCC1=CCCCC1)c1ccc(Br)cc1 | inactive |
| F[B-](F)(F)c1cnc2ccccc2c1 | inactive |
| Cn1cccc1C(=O)OCC(=O)NC(=O)c1ccc(Cl)cc1 | inactive |
| C[C@H](CO)N1C[C@H](C)[C@@H](CN(C)C(=O)Nc2ccc(C(F)(F)F)cc2)OCCCC[C@H](C)Oc2ccc(NS(=O)(=O)c3cccs3)cc2C1=O | inactive |
| Cc1noc(C)c1NC(=O)Nc1ccc2c(c1)C(=O)N([C@@H](C)CO)C[C@@H](C)[C@@H](CN(C)Cc1ccccc1)OCCCC[C@@H](C)O2 | inactive |
| CNC[C@@H]1OCCCC[C@H](C)Oc2ccc(NS(=O)(=O)c3c(C)noc3C)cc2C(=O)N([C@@H](C)CO)C[C@H]1C | inactive |

Source: PubChem BioAssay AID687020 (Broad Institute, 2013)
